Assay [1] is described as follows: qHTS assay to identify small molecule antagonists of the estrogen related receptor (ERR) signaling pathway from Tox21 library - cell viability counter screen (AID 1224834). Note: nearly all actives have a fitted effect of over 30% in size. Note: potency is the fitted concentration of half-maximal effect. In outline: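 ERR cells, 2,000/well; 6 h settle at 37 C/5% CO2; pin-tool compound transfer in DMSO; 17.5 h at 37 C; CellTiter-Fluor, 30 min; fluorescence intensity.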
Background: qHTS replaces the single test concentration by a dilution series.

Assay [2] addresses Luciferin 4-monooxygenase (Photinus pyralis) (UniProt P08659). Nature of the assay: qHTS assay to identify small molecule inhibitors of firefly luciferase (AID 1224835). Note: nearly all actives have a fitted effect of over 25% in size. Note: potency is the fitted concentration of half-maximal effect. The gist of the method:
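Quantitative HTS format; KM concentrations of both substrates. Purified P. pyralis FLuc activity quantified from luminescence images.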

A short description of assay [3]: qHTS assay to identify small molecule agonists of the constitutive androstane receptor (CAR) signaling pathway - cell viability counter screen (AID 1224836). Note: nearly all actives have a fitted effect of over 45% in size. In outline: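 Fluorescence from CellTiter-Fluor indicates live cells after 23 h exposure. The human hepatoma line expresses hCAR and a CYP2B6-2.2kb reporter. Incubation medium contains 0.75 uM PK11195 (final).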

Assay [4] in a line: qHTS assay to identify small molecule antagonists of the constitutive androstane receptor (CAR) signaling pathway - cell viability counter screen (AID 1224837). Note: nearly all actives have a fitted effect of over 45% in size. Note: potency is the fitted concentration of half-maximal effect. The gist of the method:
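Viability was measured with CellTiter-Fluor in a HepG2 line carrying stably transfected hCAR and a CYP2B6-2.2kb construct. Cells were exposed for 23 hr at 37 C to 15 compound concentrations with 50 nM CITCO as agonist.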

The target in assay [5] is Nuclear receptor subfamily 1 group I member 3 (Homo sapiens) (UniProt Q14994). Nature of the assay: qHTS assay to identify small molecule antagonists of the constitutive androstane receptor (CAR) signaling pathway (AID 1224838).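 Note: HepG2 cells stably expressing hCAR with CYP2B6 luciferase reporter stimulated by CITCO; nearly all actives have a fitted effect of over 40% in size.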 Note: potency is the fitted concentration of half-maximal effect. In outline: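 Antagonist mode used CITCO at a final 50 nM to activate CAR in human hepatoma HepG2 cells carrying stable hCAR and a 2.2 kb CYP2B6 promoter-luciferase construct. Compounds were tested at 15 concentrations over 24 h, with luminescence as the end point.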
Sequence of Nuclear receptor subfamily 1 group I member 3 (Homo sapiens) (Q14994 whole entry, looked up): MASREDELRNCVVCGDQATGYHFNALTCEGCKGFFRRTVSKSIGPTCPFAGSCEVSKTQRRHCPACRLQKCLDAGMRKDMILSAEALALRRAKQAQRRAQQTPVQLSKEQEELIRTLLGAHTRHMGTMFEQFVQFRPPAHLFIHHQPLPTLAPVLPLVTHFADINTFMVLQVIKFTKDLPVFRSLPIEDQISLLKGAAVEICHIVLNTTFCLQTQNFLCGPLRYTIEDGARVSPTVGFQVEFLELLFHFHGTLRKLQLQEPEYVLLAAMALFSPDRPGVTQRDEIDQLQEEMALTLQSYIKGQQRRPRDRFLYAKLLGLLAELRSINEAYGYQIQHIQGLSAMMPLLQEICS

Assay [6] shares this target. Briefly: qHTS assay to identify small molecule agonists of the constitutive androstane receptor (CAR) signaling pathway (AID 1224839). Note: nearly all actives have a fitted effect of over 15% in size. In outline: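 Stable hCAR/CYP2B6-2.2kb HepG2 line in DMEM with 10% FBS; compounds (15 concentrations) and 0.75 uM PK11195 final, 24 h at 37 C/5% CO2, then ONE-Glo luminescence after 30 min.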
Assay [7] can be described thus: qHTS assay to identify small molecule antagonists of the estrogen related receptor signaling pathway with the pleiotropic PPARgamma coactivator (PGC) from Tox21 10K library - cell viability counter screen (AID 1224840; active = well fitted cell-killing curve with a large enough effect in the repeat runs, not every such curve was filed as active; note: nearly all actives have a fitted effect of over 40% in size; note: potency is the fitted concentration of half-maximal effect). In outline: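 Multiplexed viability counter screen in the PGC/ERR cell line: cells treated with DMSO-dissolved compounds for 17.5 hours at 37 C, then viability measured as CellTiter-Fluor fluorescence.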

Assay [8] in a line: qHTS assay to identify small molecule agonists of the estrogen related receptor signaling pathway with the pleiotropic PPARgamma coactivator (PGC) from Tox21 10K library (AID 1224842). Note: nearly all actives have a fitted effect of over 15% in size. In outline: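 PGC/ERR reporter cells (NTP line) were seeded 2,000 per well, rested 6 h at 37 C/5% CO2, then pin-dosed with compounds in DMSO for 18 h at 37 C; luciferase read by One-Glo luminescence after 30 min at room temperature.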

Assay [9] in a line: qHTS assay to identify small molecule agonists of the hypoxia (HIF-1) signaling pathway - cell viability counter screen (AID 1224844; calls by dose curve; note: nearly all actives have a fitted effect of over 50% in size; note: potency is the fitted concentration of half-maximal effect). In outline: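 Cytotoxicity was measured in parallel with the HRE-driven beta-lactamase readout: after 17 hrs of compound exposure at 37C, HRE-bla ME-180 cells received CellTiter-Glo and luminescence was recorded 30 min later.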
Assay [10] is described as follows: qHTS assay to identify small molecule antagonists of the estrogen related receptor (ERR) signaling pathway from Tox21 library (AID 1224848). Note: nearly all actives have a fitted effect of over 50% in size. Note: potency is the fitted concentration of half-maximal effect. In outline:
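First, 2,000 ERR cells per well were plated and held 6 h at 37 C/5% CO2. Next, compounds in DMSO were pinned in and left 18 h at 37 C. Finally, ONE-Glo was added and luminescence read after 30 min at room temperature.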

Assay [11] can be described thus: qHTS assay to identify small molecule agonists of the estrogen related receptor (ERR) signaling pathway from Tox21 library (AID 1224849; calls by dose curve; note: nearly all actives have a fitted effect of over 15% in size). The conditions noted are these: ERR reporter cell line, ONE-Glo luciferase, 18 h; at 92.4 µM (top of the series) unless noted. The gist of the method:
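Cells carrying the ERR reporter were plated and allowed to settle for 6 h, exposed to library compounds for 18 h at 37 C, then lysed with ONE-Glo and luminescence measured.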

A short description of assay [12]: qHTS RealTime-Glo MT Cell Viability Assay in HEK293 cells - 32 hour (AID 1224868). Note: nearly all actives have a fitted effect of over 50% in size. Note: potency is the fitted concentration of half-maximal effect. The gist of the method:
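Luminescence generated by NanoLuc from substrate produced by living HEK293 cells served as the viability signal. Each value reflects the reading at its stated time point during continuous 40 h compound exposure at 37 C.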

Assay [13] is described as follows: A CellTox Green Cytotoxicity Assay to monitor cytotoxicity in HEK293 cells - 0 hour (AID 1224869). Note: nearly all actives have a fitted effect of over 50% in size. The gist of the method:
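Cells (HEK293, 600/well) and dye reagent are dispensed together. After 5 h at 37 C, 23 nL compound is pinned in. Plates stay at 37 C for 40 h with fluorescence read at 0h, 8h, 16h, 24h, 32h and 40h.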

The nature of assay [14]: qHTS RealTime-Glo MT Cell Viability Assay in HepG2 cells - 40 hour (AID 1224870). Note: nearly all actives have a fitted effect of over 50% in size. Note: potency is the fitted concentration of half-maximal effect. The gist of the method:
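HepG2 cells mixed with RealTime-Glo MT reagents (NanoLuc plus cell-permeant prosubstrate) were seeded at 600 cells/well, incubated 5 h at 37 C/5% CO2, then pinned with compounds in DMSO; nonlytic luminescence tracked viability during 40 h treatment.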

A short description of assay [15]: qHTS assay to identify small molecule antagonists of the estrogen related receptor signaling pathway with the pleiotropic PPARgamma coactivator (PGC) from Tox21 10K library (AID 1224841; call rule not given here). The gist of the method:
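Steps: plate 2,000 PGC/ERR cells per well; incubate 6 h at 37 C with 5% CO2; transfer compounds from DMSO stocks by pin tool; incubate 18 h at 37 C; add One-Glo; measure luminescence 30 min later.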

Assay [16] is described as follows: qHTS assay to identify small molecule agonists of the hypoxia (HIF-1) signaling pathway (AID 1224846; active = well fitted activation curve with a large enough effect in the signal ratio in the repeat runs, not every such curve was filed as active; the % refers to the signal ratio). The gist of the method:
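Compounds from the Tox21 10K library, dissolved in DMSO, are tested for induction of a hypoxia response element–controlled beta-lactamase reporter in ME-180 cells. Exposure lasts 17 hrs at 37C after a 5 hr settling period, followed by CCF4-AM FRET substrate.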

Assay [17] can be described thus: qHTS RealTime-Glo MT Cell Viability Assay in HepG2 cells - 24 hour (AID 1224867). Note: nearly all actives have a fitted effect of over 50% in size. In outline: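 Tox21 10K library screened in qHTS format on HepG2 cells carrying RealTime-Glo reagents. Compounds were added after a 5 h preincubation, and the luminescent signal from continuous culture was measured repeatedly during 40 h treatment.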
In assay [18] the target is Thyrotropin receptor (Homo sapiens) (UniProt P16473). Nature of the assay: qHTS assay to identify small molecule agonists of the thyroid stimulating hormone receptor (TSHR) signaling pathway (AID 1224843; calls by dose curve; note: nearly all actives have a fitted effect of over 45% in size). The gist of the method:
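Compounds are titrated over 15 concentrations, in triplicate, onto TSHR-HEK293 cells seeded at 800/well. Plates sit 30 min at room temperature before cAMP-d2 and anti-cAMP cryptate are added; signal is read after a further hour.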

A short description of assay [19]: qHTS assay to identify small molecule agonists of H2AX (AID 1224845; active = well fitted activation curve with a large enough effect in the signal ratio in the repeat runs, not every such curve was filed as active; the % refers to the signal ratio). In outline:
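Wild-type CHO-K1 cells plated overnight, then exposed 3 hr at 37C to compounds at 15 concentrations (0.76% DMSO). Lysed, then HTRF anti-pH2AX(S139)-cryptate/anti-H2AX-d2 detection after 24 hr at room temperature; emissions 665 and 620 nm.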

Assay [20] is described as follows: qHTS assay to identify small molecule agonists of H2AX - cell viability counter screen (AID 1224847; calls by dose curve; note: top concentration of the series differs between compounds; nearly all actives have a fitted effect of over 30% in size). In outline:
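Viability of CHO-K1 (wild type) cells after 3 hr compound exposure was measured by CellTiter-Glo luminescence.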

Molecules are shown by their SMILES. Values without a mark were called inactive. Records with an inconclusive call do not appear. Activity calls are given as the source filed them. Unless noted, calls come from the whole dose curve; as a rule, active = well fitted curve in the direction sought with a large enough effect in the repeat runs; inconclusive = weak or mixed curves; inactive = no such curve, though single readings can be large; an effect the other way counts as inactive or inconclusive.
% is set by controls: 0 for no effect and ±100 for the full control effect.

Sequence of Thyrotropin receptor (Homo sapiens) (P16473 whole entry, looked up): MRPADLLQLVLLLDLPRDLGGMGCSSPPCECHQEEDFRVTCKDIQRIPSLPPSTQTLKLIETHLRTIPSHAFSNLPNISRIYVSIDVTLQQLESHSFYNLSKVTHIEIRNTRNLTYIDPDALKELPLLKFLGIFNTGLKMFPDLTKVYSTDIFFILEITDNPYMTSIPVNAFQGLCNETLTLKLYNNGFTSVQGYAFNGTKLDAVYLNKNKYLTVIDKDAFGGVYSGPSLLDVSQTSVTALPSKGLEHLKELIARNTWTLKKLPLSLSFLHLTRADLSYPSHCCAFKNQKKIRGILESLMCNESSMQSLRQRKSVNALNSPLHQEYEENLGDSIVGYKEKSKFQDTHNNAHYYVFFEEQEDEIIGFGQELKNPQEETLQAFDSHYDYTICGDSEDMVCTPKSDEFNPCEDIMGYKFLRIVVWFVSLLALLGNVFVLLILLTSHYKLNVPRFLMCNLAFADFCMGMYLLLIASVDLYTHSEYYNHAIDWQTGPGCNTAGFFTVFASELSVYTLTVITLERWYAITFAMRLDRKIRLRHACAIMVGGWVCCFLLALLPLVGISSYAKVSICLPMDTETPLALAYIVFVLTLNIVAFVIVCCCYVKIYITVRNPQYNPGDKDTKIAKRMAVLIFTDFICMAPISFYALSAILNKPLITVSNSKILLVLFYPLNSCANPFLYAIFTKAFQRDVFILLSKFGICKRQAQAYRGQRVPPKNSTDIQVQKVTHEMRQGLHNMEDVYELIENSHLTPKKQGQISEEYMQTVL
Sequence of Luciferin 4-monooxygenase (Photinus pyralis) (P08659 whole entry, looked up): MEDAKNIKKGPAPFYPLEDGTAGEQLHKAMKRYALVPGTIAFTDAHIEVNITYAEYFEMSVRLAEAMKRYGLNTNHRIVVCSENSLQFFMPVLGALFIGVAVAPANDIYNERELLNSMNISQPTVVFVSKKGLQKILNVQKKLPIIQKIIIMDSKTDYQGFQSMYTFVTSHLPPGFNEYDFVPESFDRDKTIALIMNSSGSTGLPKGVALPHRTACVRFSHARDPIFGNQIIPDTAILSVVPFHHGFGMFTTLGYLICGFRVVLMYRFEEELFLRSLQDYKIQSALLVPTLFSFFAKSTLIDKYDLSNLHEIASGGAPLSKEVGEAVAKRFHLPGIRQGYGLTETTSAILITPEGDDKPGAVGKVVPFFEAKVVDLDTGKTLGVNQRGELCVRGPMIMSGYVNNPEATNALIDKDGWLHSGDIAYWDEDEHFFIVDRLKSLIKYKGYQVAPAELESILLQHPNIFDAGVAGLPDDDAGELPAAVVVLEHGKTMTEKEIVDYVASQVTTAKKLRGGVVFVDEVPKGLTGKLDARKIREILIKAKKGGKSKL

On to `COC(=O)c1nc(Cl)c(Cl)nc1N`, for which the Potency in [1] is 11.9 µM (active); in [4] it was 29.8 µM (active); in [5], 2.98 µM (active); in assay [7], 1.68 µM (active); in assay [9] it was 13.4 µM (active); in assay [10], 29.8 µM (active). The Potency in assay [12] is 5.35 µM (active); in assay [14], 12 µM (active). For the same compound, the Potency result in assay [2], in assay [3], in assay [6], in [8] and in [13] was “inactive” each time. Moreover, the activity change, positive = activation in assay [11] is -72.9% [at 42.5 µM].
Take `Cc1ccc(OC(=O)c2ccccc2O)cc1`: the Potency result in [1], in assay [3], in assay [4], in assay [5], in assay [6] and in assay [7] was “inactive” each time. Further, the Potency result in assay [15], in [9], in [10], in assay [17], in assay [12] and in assay [13] was “inactive” throughout. Moreover, the Potency result in [14] was “inactive”. Further, the Potency in [2] is 6.33 µM (active). In addition, in [16], the call was inactive. For the same compound, the activity change, positive = activation in assay [11] was 2.99%.
For the compound `CC1(C)O[C@@H]2C[C@H]3[C@@H]4C[C@H](F)C5=CC(=O)C=C[C@]5(C)[C@H]4[C@@H](O)C[C@]3(C)[C@]2(C(=O)CO)O1`, the Potency result in assay [1], in assay [2], in assay [3], in [4], in [5] and in assay [6] was “inactive” throughout. Besides, the Potency result in assay [7], in assay [18], in assay [9], in assay [19], in assay [20] and in assay [17] was “inactive” each time. The Potency result in assay [12], in assay [13] and in assay [14] was “inactive” in each case. Further, in [16], the call was inactive.
`CNC(=O)c1cnn(-c2nc(N)c3ncn([C@@H]4O[C@H](CO)[C@@H](O)[C@H]4O)c3n2)c1`: the Potency result in [1], in [2], in assay [3], in assay [4], in [5] and in assay [6] was “inactive” each time. Also, the Potency result in assay [7], in assay [18], in [9], in [19], in [20] and in assay [17] was “inactive” throughout. The Potency entry in assay [12], in assay [13] and in assay [14] was “inactive” in each case. In addition, the result in [16] was inactive.
Take `CC(=O)c1cc2ccccc2s1`: the Potency entry in assay [1], in [2], in assay [3], in assay [4], in assay [5] and in assay [6] was “inactive” throughout. Moreover, the Potency entry in assay [7], in assay [18], in assay [9], in [20], in [17] and in assay [12] was “inactive” throughout. In addition, the Potency entry in assay [13] and in assay [14] was “inactive” each time. Besides, in assay [16], the compound was classed as inactive.
For the compound `CCOC(=O)c1ccc(OCCN2C[C@H](O)[C@@H](O)[C@H](O)[C@H]2CO)cc1`, the Potency entry in assay [1], in assay [2], in assay [3], in assay [4], in assay [5] and in assay [6] was “inactive” in each case. Further, the Potency entry in assay [7], in assay [18], in assay [9], in assay [19], in assay [20] and in assay [17] was “inactive” each time. For the same compound, the Potency entry in assay [12], in assay [13] and in assay [14] was “inactive” each time. Moreover, the result in assay [16] was inactive.
Take `CCOC(C)=O`: the Potency result in assay [1], in assay [2], in assay [3], in assay [4], in assay [5] and in [6] was “inactive” each time. The Potency entry in assay [7], in assay [18], in assay [9], in assay [19], in assay [20] and in assay [17] was “inactive” throughout. Besides, the Potency result in assay [12], in [13] and in [14] was “inactive” each time. Further, the call in assay [16] was inactive.

Source of the values: PubChem BioAssay (Tox21).
